# Giardia kill = kills Giardia lamblia. Giardia lamblia trophozoite viability. activity change, % at 7.66 µM, hits read low. 340,000 tested, 0.15% active. AID 540267; in the data active = activity change below about -80%; inconclusive = between about -30% and that limit;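 note: parasites exposed to compound for two days anaerobically before the ATP read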
#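 Viability, read as ATP luminescence: trophozoites at 100 cells/well, compound added, 48 hrs anaerobic at 37 deg C, then 15-30 min room-temperature development before reading.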
# ELG1 repair inh = blocks ELG1-dependent DNA repair in HEK293T cells; HEK293T ELG1-luciferase reporter, luminescence, 16 h; DNA damage induced by 5-fluorouridine; Potency, µM (top dose mostly 46.1 µM), without a hit: at the highest dose activity change, negative = inhibition, hits mostly inhibitors; 330,000 tested, 2.3% active; AID 504467; note: potency is the fitted concentration of half-maximal effect; nearly all actives have a fitted effect of over 55% in size
#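 Cells (2,000 per well) received 5-fluorouridine plus test compound or DMSO and were incubated 16 hr at 37 °C, 5% CO2. Luciferase activity was read by luminescence 30 min after ONE-Glo addition; signal suppression marked inhibition of damage-induced ELG1 function.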
# TDP1 cell noCPT = qHTS for Inhibitors of human tyrosyl-DNA phosphodiesterase 1 (TDP1): qHTS in cells in absence of CPT; DT40 Tdp1-/- hTDP1 cells, no CPT, ATP luminescence, 48 h; Potency, µM (series often up to 46.2 µM), without a hit: at the highest dose activity change, negative = growth inhibition, most hits filed as inhibitors; 420,000 tested, 15% active; AID 686978, 2013; note: potency is the fitted concentration of half-maximal effect; nearly all actives have a fitted effect of over 55% in size
#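 DT40 Tdp1-/-;hTDP1 cells, no CPT (DMSO vehicle only), 400 cells/well; compounds pin-transferred; ≥48 hr, 37 °C; CellTiter-Glo 30 min RT dark, luminescence read.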
# DT40 TDP1 CPT = DT40-hTDP1 cell growth loss with CPT; chicken DT40 Tdp1-/-;hTDP1 cells + 20 nM CPT, ATP luminescence, 48 h; Potency, µM (highest dose often 46.2 µM), inactives show top-dose activity change, negative = growth inhibition, actives largely listed as inhibitors; 420,000 tested, 12% active; note: potency is the fitted concentration of half-maximal effect; nearly all actives have a fitted effect of over 55% in size
#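 Cell growth measured by CellTiter-Glo luminescence after a minimum 48 h, 37 C compound exposure with 20 nM CPT in Tdp1-knockout DT40 cells stably expressing hTDP1, seeded 400/well; qHTS titration format.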
# IL-1B inflam inh = inflammasome signaling inhibition, IL-1 beta readout; 360,000 tested, 4.7% active; THP-1 LPS/ATP IL-1B secretion, AlphaLISA, 16 h; hits give low values; activity change, % at 57.5 µM; in the data active = activity change below about -50%; inconclusive = mostly about -30% to -49%
#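 Secreted IL-1B measured by AlphaLISA bead assay after 16 h compound exposure of THP-1 cells; compounds (final up to 57.5 uM) added 1 h before LPS (250 ng/mL) and ATP (1.25 mM) stimulation; lower signal means less secretion.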
# TDP1 inh = inhibitors of human tyrosyl-DNA phosphodiesterase TDP1; Q9NUW8; recombinant TDP1, AlphaScreen DNA substrate cleavage; Potency, µM (highest dose often 130 µM), for inactives: top-dose activity change, negative = inhibition, hits mostly inhibitors; 350,000 tested, 0.28% active; AID 485290; note: potency is the fitted concentration of half-maximal effect; nearly all actives have a fitted effect of over 40% in size
# Target sequence (Q9NUW8 whole entry, looked up): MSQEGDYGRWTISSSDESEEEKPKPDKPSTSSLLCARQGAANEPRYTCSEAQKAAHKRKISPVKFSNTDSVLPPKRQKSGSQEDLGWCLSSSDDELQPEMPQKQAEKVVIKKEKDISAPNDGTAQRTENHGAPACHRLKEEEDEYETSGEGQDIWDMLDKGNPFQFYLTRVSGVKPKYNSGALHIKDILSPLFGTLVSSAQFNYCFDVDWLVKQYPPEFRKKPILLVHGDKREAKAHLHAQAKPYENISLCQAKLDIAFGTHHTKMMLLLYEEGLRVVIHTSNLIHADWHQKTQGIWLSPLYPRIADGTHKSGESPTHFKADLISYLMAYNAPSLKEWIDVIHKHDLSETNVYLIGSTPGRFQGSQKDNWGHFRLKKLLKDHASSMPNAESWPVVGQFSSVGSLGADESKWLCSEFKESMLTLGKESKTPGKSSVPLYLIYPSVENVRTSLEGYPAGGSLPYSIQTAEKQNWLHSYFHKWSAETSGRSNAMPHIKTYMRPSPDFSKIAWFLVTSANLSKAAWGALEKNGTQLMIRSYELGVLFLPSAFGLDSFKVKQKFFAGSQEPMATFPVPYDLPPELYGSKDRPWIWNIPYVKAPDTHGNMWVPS
#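 Steps: enzyme plus compound, 15 min RT; add biotin/phosphotyrosine-FITC oligonucleotide (15 nM final), react 5 min; add donor/acceptor beads (10 ug/ml final), 10 min; read AlphaScreen. Tdp1 at 1 nM final.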
# An asterisk follows results filed as active; ? = inconclusive; nt = no result shown; ! = a repeat was not active; [ ] = dose if it differs, or a comment. The list is not random: actives were taken first. Their share in the collection is about 19%. Unless noted, calls come from the whole dose curve; as a rule, active = well fitted curve in the direction sought with a large enough effect; inconclusive = small, poorly fitted or top-dose-only effect, or another doubt; inactive = no such curve, though single readings can be large; an effect the other way counts as inactive or inconclusive. % is set by controls: 0 for no effect and ±100 for the full control effect.
SMILES,Giardia kill,ELG1 repair inh,TDP1 cell noCPT,DT40 TDP1 CPT,IL-1B inflam inh,TDP1 inh
O=C(CN(Cc1ccco1)C(=O)c1cccc(F)c1)Nc1ccccc1C(F)(F)F,1.3,-2.5%,-24.3%,-16.5%,-20.6,0.9%
Cc1cccc(N2CCN(S(=O)(=O)c3ccc(-c4cnc(C5CC5)o4)cc3)CC2)c1C,nt,nt,13µM*,18.4µM*,nt,-8.8%
CCOc1cc(/C=C/c2nc3ccccc3c(=O)[nH]2)ccc1O,0.6,28.9%,?,?,-3.3,nt
FC(F)(F)C(F)(F)c1nnc2ccc(-n3ccnc3)nn12,-18.4,9.2%,-14.7%,-18.8%,-5.4,5.3%
COc1cc(C(=O)Nc2ccc3c(c2)nc(C)n3C)cc(OC)c1OC,-2.3,?,3.26µM*,4.11µM*,40.8,nt
COC(=O)C(C)n1cnc2c(nnn2-c2ccccc2)c1=O (stereo not given),-1.1,0.2%,-2.4%,-24.6%,-2.6,nt
Clc1nc(NC2CCCCC2)c2cn[nH]c2n1,13.6,nt,-17.5%,-22.1%,49.1,nt
CC(=O)Nc1ccc(N2CC(C)(C)C2=O)cc1,?,11.9%,-8.6%,2.0%,-3.4,2.5%
COc1ccc(Oc2nc3c(C)cccn3c(=O)c2/C=C(\C#N)C(N)=O)cc1,5.4,-0.6%,1.84µM*,?,23.4,5.9%
CCN(CC)CCCNC(=O)CN1N=C(c2ccccc2)CCC1=O,nt,nt,17.5%,1.2%,nt,-2.6%
CCc1ccccc1NC(=O)CNC(=O)c1cc(C2CC2)nc2c1cnn2C(C)C,8.9,12.5%,?,?,-15.2,-0.8%
CC(C)(C)c1ccc(OCc2ccc(C(=O)N/N=C3\CC4CC=CC34)cc2)cc1 (stereo not given),3.6,?,14.6µM*,13µM*,48.6,5.4%
CCc1nnc(NC(=O)c2nc(S(=O)(=O)Cc3cccc(C)c3)ncc2Cl)s1,-10.7,?,5.17µM*!,5.8µM*,-102.1*,2.1%
CCOC(=O)c1c[nH]c2cc(OCC(C)C)c(OCC(C)C)cc2c1=O,nt,nt,-11.2%,-4.3%,nt,nt
CCOC(=O)C1=C(C)N(c2ccc(C)cc2)C(=O)/C1=C\c1ccc(O)c(OC)c1,10.2,0.0%,20.6µM*,14.6µM*,0.0,nt
CC1=C(C(=O)Nc2cccc(C(=O)N3CCN(c4cccc(C(F)(F)F)c4)CC3)c2)SCCO1,-20.2,-28.8%,25.9µM*,14.6µM*,-60.7*,8.5%
Cc1cc(C)c(OCCN2CCOCC2)c(Cl)c1,11.4,9.1%,1.1%,-26.0%,18.1,nt
CCOc1ccc(CCNC(=O)CN2C(=O)COc3ccc(S(=O)(=O)N(CC)CC)cc32)cc1,nt,nt,?,23.1µM*,nt,5.8%
C=C(C)COc1ccc2c(C)c(CC(=O)OC)c(=O)oc2c1C,-13.7,?,11.6µM*,18.4µM*,-16.1,-2.1%
CCn1c2ccccc2c2cc(CNCCCN3CCOCC3)ccc21,0.7,-19.1%,16.4µM*,20.6µM*,-14.5,6.0%
CC(C)(C)N(NC(=O)Nc1ccc(F)cc1)C(=O)c1ccccc1,-10.6,7.2%,-14.3%,-5.6%,-12.7,-5.1%
N=c1c(-c2nc3ccccc3[nH]2)cc(C(=O)c2ccco2)nn1-c1ccccc1,47.2,16.4µM*,3.26µM*,2.59µM*,0.0,10.5%
COc1ccc(-c2cn(CC3CCCCC3)nn2)cc1,-21.5,?,2.9%,-13.1%,2.8,nt
CC(C)Oc1ccc(S(=O)(=O)N2CCOCC2)cc1NC(=O)C1COc2ccccc2O1 (stereo not given),19.9,?,18.4µM*,20.6µM*,-8.4,-0.2%[56.1 µM]
Cn1c(CS/C(N)=N/N=C/c2ccccc2)c(Br)c(=O)n1-c1ccccc1,0.0,20.2%,?,?,-5.5,6.3%
SMILES,Giardia kill,ELG1 repair inh,TDP1 cell noCPT,DT40 TDP1 CPT,IL-1B inflam inh,TDP1 inh
O=C(Nc1cccc(F)c1)N1CC2(CCN(C(=O)c3ccco3)CC2)C1,nt,nt,-7.3%,-7.8%,nt,nt
Cc1ccc2[nH]c(=O)c(CN(CC3CCCO3)S(=O)(=O)c3c(C)ccc4nsnc34)cc2c1 (stereo not given),5.7,-10.6%,?,?,-5.6,-2.1%
COc1cc(OC)c2c(=O)cc(-c3cccnc3)oc2c1,-27.3,?,?,-28.0%,-18.0,nt
O=S(=O)(/N=S1\CC=CCN1S(=O)(=O)c1ccccc1)c1ccccc1 (stereo not given),-9.6,nt,20.6µM*,?,-86.4*,nt
O=C1C(C=NCc2ccco2)=C(O)c2ccccc21,-14.6,?,?,?,23.2,-6.2%
COc1ccc(NC(=O)COC(=O)Cc2ccccc2[N+](=O)[O-])cc1OC,-2.0,11.0%,25.9µM*,?,-3.8,9.2%
Cc1ccc(-c2noc(-c3ccc(N4CCCC4)c([N+](=O)[O-])c3)n2)cc1,nt,nt,?,?,nt,5.7%
COc1ccc(Cn2ccc3nc(C)c(C(=O)N4CCN(c5ccccc5)CC4)cc3c2=O)cc1,nt,nt,-6.7%,2.9%,nt,-0.6%
COc1ccc(N(Cc2cc3cc(OC)ccc3[nH]c2=O)C(=O)c2cccc(Cl)c2)cc1,nt,nt,?,?,nt,0.0%
CC(C)c1nc2sc3c(NCc4ccccc4)ncnc3c2c2c1COC(C)(C)C2,-1.3,?,?,9.2µM*,?,4.0%
COc1ccc(CCN2C(=O)CC(Nc3ccc(N4CCOCC4)cc3)C2=O)cc1OC (stereo not given),-1.8,nt,2.31µM*,-0.2%,-3.6,8.2%
CCOc1ncccc1C(=O)N1CCN(c2cc(Cl)ccc2C)CC1,-1.3,?,0.651µM*,0.82µM*,2.5,-1.2%
c1ccc(-c2cn(C[C@H]3CC[C@@H]([C@@H]4CC[C@H](Cn5cc(-c6ccccc6)nn5)O4)O3)nn2)cc1,-7.9,-1.6%,?,25.9µM*,-14.4,nt
O=c1ccsc2ccccc12,31.2,nt,2.3%,7.4%,0.6,nt

# Source: PubChem
